Measured values reported in article PMC7862700, “An all-to-all approach to the identification of sequence-specific readers for epigenetic DNA modifications on cytosine”.

Experiments:
Test in all cases: DAPPL (digital affinity profiling via proximity ligation, sequencing); 10 mM Tris-HCl pH 7.5, 50 mM NaCl, 1 mM DTT, 4% glycerol, room temperature, 30 min; GST-TFs on glutathione beads, 16-mer random dsDNA library, 0.1% formaldehyde crosslink after washing; high values mean tight binding
Details in all cases: protein: recombinant; tags: N-terminal GST; dsDNA, one strand shown
FLI1 = target: T1, FLI1 (Homo sapiens, UniProt Q01543 1-452)
T1 sequence: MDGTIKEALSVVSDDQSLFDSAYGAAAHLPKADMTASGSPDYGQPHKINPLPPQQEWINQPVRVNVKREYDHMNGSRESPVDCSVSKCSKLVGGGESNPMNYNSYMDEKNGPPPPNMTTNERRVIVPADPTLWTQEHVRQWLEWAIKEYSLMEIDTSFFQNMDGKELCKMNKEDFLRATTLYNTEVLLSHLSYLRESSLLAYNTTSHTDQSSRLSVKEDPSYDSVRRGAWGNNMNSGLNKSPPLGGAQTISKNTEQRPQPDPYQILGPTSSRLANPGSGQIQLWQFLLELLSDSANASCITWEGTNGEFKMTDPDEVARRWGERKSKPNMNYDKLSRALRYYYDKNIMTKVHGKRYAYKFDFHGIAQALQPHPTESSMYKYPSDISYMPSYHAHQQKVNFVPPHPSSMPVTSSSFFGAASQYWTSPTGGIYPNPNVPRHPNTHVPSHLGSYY
Method in brief: (§1)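 Human transcription factors carrying a GST fusion were produced in yeast, bound to glutathione beads, tagged with DNA barcodes and pooled together with a tag-only sample. Each pool was held with 200 nmole of a random double-stranded 16-mer DNA library in Tris/NaCl/DTT/glycerol buffer for 30 min at room temperature, then washed, crosslinked in 0.1% formaldehyde, proximity-ligated with BsaI/T4 ligase (1 h, 37 °C), PCR-amplified and sequenced on an Illumina NextSeq500. Binding signal is the read frequency of each hexamer for a given factor divided by its frequency in the tag-only sample.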

ELK1 = target: T2, ELK1 (Homo sapiens, UniProt P19419 1-428)
T2 sequence: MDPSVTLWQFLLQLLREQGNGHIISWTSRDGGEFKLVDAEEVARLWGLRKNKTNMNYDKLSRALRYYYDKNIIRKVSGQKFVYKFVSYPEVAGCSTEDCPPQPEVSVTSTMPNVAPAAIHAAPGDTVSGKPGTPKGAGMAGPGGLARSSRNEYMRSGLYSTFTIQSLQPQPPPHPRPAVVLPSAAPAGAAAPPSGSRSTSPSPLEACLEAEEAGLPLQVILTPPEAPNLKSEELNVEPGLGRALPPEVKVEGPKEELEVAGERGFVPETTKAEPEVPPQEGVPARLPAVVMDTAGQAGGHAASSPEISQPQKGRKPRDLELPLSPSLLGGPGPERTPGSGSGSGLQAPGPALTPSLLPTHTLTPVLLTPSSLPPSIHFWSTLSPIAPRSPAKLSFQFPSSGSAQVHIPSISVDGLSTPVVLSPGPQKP
Method in brief: as §1

GABPA = target: T3, GABPA (Homo sapiens, UniProt Q06546 1-454)
T3 sequence: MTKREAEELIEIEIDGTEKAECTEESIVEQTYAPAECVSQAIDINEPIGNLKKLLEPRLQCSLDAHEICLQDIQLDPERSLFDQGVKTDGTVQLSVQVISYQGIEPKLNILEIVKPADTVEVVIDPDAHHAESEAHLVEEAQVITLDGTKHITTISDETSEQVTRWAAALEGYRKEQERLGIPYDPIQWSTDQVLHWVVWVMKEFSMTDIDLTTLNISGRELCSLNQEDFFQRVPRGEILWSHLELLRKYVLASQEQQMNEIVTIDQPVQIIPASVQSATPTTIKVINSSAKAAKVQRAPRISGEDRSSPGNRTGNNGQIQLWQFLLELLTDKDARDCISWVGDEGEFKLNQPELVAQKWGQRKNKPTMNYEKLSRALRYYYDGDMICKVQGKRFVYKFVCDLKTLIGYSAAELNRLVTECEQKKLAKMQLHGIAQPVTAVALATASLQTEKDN
Method in brief: as §1

ERG = target: T4, ERG (Homo sapiens, UniProt P11308 1-479)
T4 sequence: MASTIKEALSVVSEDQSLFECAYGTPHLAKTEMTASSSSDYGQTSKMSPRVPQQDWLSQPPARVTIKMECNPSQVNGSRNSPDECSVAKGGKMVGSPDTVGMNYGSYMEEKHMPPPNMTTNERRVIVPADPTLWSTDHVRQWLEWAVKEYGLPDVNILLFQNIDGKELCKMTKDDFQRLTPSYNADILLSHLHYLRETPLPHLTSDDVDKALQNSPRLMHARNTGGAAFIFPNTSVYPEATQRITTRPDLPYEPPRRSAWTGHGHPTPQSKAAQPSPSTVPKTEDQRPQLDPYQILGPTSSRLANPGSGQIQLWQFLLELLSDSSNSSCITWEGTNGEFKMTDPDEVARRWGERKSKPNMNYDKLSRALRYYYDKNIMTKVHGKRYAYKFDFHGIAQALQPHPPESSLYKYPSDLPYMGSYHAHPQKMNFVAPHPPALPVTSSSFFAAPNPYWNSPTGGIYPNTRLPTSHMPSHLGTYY
Method in brief: as §1

ELF1 = ELF1 (Homo sapiens, UniProt P32519 1-619)
Method in brief: as §1

EHF = target: T5, EHF (Homo sapiens, UniProt Q9NZC4 1-300)
T5 sequence: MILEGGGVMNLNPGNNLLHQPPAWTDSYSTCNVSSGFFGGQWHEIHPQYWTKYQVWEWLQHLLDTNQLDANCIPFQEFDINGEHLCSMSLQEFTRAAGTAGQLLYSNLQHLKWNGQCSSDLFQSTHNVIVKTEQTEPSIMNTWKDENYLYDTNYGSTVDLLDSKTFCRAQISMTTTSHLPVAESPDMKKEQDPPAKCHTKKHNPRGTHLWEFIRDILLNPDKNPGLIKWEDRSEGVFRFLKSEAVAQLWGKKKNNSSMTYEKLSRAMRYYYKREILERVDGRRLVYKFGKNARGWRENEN
Method in brief: as §1

SPI1 = SPI1 (Homo sapiens, UniProt P17947 1-270)
Method in brief: as §1

SPIB = SPIB (Homo sapiens, UniProt Q01892 1-262)
Method in brief: as §1

ELK3 = target: T6, ELK3 (Homo sapiens, UniProt P41970 1-407)
T6 sequence: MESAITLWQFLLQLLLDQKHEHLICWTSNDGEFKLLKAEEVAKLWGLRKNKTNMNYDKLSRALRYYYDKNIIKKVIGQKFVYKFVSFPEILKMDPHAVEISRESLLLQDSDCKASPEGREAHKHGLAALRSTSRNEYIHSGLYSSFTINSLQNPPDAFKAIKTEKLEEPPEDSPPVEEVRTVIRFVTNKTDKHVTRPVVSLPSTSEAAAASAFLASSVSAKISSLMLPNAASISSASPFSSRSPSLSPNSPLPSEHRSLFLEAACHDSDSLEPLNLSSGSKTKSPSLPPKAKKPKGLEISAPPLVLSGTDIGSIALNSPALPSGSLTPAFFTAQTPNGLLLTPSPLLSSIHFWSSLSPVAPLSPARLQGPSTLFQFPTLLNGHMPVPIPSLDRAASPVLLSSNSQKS
Method in brief: as §1

Sequence of SPIB (Q01892 whole entry): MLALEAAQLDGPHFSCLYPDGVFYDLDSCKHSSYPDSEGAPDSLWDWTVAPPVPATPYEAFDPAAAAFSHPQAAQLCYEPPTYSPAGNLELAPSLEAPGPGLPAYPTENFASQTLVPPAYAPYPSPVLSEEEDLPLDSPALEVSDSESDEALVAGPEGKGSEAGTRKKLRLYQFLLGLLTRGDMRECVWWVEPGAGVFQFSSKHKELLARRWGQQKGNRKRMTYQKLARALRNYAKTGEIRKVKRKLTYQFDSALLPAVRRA
Sequence of ELF1 (P32519 whole entry): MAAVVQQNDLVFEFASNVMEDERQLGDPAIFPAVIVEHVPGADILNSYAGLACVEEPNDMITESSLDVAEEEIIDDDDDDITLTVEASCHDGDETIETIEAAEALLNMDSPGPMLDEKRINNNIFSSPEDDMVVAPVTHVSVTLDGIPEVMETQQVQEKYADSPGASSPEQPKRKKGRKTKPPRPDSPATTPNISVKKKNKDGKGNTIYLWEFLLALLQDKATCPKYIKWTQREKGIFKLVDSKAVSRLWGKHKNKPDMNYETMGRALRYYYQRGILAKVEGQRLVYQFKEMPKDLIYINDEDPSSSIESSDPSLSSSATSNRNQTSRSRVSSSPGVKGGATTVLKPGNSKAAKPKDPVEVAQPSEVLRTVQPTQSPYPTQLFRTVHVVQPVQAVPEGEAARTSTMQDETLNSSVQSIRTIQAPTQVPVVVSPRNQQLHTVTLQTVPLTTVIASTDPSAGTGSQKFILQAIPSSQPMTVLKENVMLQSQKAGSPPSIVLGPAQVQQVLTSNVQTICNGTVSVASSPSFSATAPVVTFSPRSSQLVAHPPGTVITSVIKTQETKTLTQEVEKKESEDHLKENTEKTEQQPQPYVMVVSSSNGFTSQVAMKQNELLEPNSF

Sequence | binding signal (FLI1) | binding signal (ELK1) | binding signal (GABPA) | binding signal (ERG) | binding signal (ELF1) | binding signal (EHF) | binding signal (SPI1) | binding signal (SPIB) | binding signal (ELK3)
TTTTGG | 1.35 fold enrichment (6-mer frequency, TF over GST control) | 1.42 fold enrichment (6-mer frequency, TF over GST control) | 1.47 fold enrichment (6-mer frequency, TF over GST control) | 1.26 fold enrichment (6-mer frequency, TF over GST control) | 1.36 fold enrichment (6-mer frequency, TF over GST control) | 1.37 fold enrichment (6-mer frequency, TF over GST control) | 1.5 fold enrichment (6-mer frequency, TF over GST control) | 1.63 fold enrichment (6-mer frequency, TF over GST control) | 1.31 fold enrichment (6-mer frequency, TF over GST control)
CTCTAG | 1.25 fold enrichment (6-mer frequency, TF over GST control) | 1.26 fold enrichment (6-mer frequency, TF over GST control) | 1.32 fold enrichment (6-mer frequency, TF over GST control) | 1.25 fold enrichment (6-mer frequency, TF over GST control) | 1.38 fold enrichment (6-mer frequency, TF over GST control) | 1.36 fold enrichment (6-mer frequency, TF over GST control) | 1.09 fold enrichment (6-mer frequency, TF over GST control) | 1.22 fold enrichment (6-mer frequency, TF over GST control) | 1.26 fold enrichment (6-mer frequency, TF over GST control)
TTACAG | 1.19 fold enrichment (6-mer frequency, TF over GST control) | 1.18 fold enrichment (6-mer frequency, TF over GST control) | 1.15 fold enrichment (6-mer frequency, TF over GST control) | 1.17 fold enrichment (6-mer frequency, TF over GST control) | 1.22 fold enrichment (6-mer frequency, TF over GST control) | 1.13 fold enrichment (6-mer frequency, TF over GST control) | 1.11 fold enrichment (6-mer frequency, TF over GST control) | 1.29 fold enrichment (6-mer frequency, TF over GST control) | 1.17 fold enrichment (6-mer frequency, TF over GST control)
TTTACT | 1.41 fold enrichment (6-mer frequency, TF over GST control) | 1.56 fold enrichment (6-mer frequency, TF over GST control) | 1.53 fold enrichment (6-mer frequency, TF over GST control) | 1.43 fold enrichment (6-mer frequency, TF over GST control) | 1.43 fold enrichment (6-mer frequency, TF over GST control) | 1.51 fold enrichment (6-mer frequency, TF over GST control) | 1.46 fold enrichment (6-mer frequency, TF over GST control) | 1.37 fold enrichment (6-mer frequency, TF over GST control) | 1.41 fold enrichment (6-mer frequency, TF over GST control)
AACCTT | 1.3 fold enrichment (6-mer frequency, TF over GST control) | 1.25 fold enrichment (6-mer frequency, TF over GST control) | 1.25 fold enrichment (6-mer frequency, TF over GST control) | 1.26 fold enrichment (6-mer frequency, TF over GST control) | 1.33 fold enrichment (6-mer frequency, TF over GST control) | 1.33 fold enrichment (6-mer frequency, TF over GST control) | 1.26 fold enrichment (6-mer frequency, TF over GST control) | 1.34 fold enrichment (6-mer frequency, TF over GST control) | 1.33 fold enrichment (6-mer frequency, TF over GST control)
ATACCT | 1.13 fold enrichment (6-mer frequency, TF over GST control) | 1.18 fold enrichment (6-mer frequency, TF over GST control) | 1.07 fold enrichment (6-mer frequency, TF over GST control) | 1.05 fold enrichment (6-mer frequency, TF over GST control) | 1.13 fold enrichment (6-mer frequency, TF over GST control) | 1.08 fold enrichment (6-mer frequency, TF over GST control) | 1.04 fold enrichment (6-mer frequency, TF over GST control) | 1.1 fold enrichment (6-mer frequency, TF over GST control) | 1.08 fold enrichment (6-mer frequency, TF over GST control)
TTCGAC | 1.52 fold enrichment (6-mer frequency, TF over GST control) | 1.51 fold enrichment (6-mer frequency, TF over GST control) | 1.49 fold enrichment (6-mer frequency, TF over GST control) | 1.43 fold enrichment (6-mer frequency, TF over GST control) | 1.49 fold enrichment (6-mer frequency, TF over GST control) | 1.41 fold enrichment (6-mer frequency, TF over GST control) | 1.3 fold enrichment (6-mer frequency, TF over GST control) | 1.45 fold enrichment (6-mer frequency, TF over GST control) | 1.39 fold enrichment (6-mer frequency, TF over GST control)
ATCTCC | 1.61 fold enrichment (6-mer frequency, TF over GST control) | 1.5 fold enrichment (6-mer frequency, TF over GST control) | 1.56 fold enrichment (6-mer frequency, TF over GST control) | 1.51 fold enrichment (6-mer frequency, TF over GST control) | 1.47 fold enrichment (6-mer frequency, TF over GST control) | 1.6 fold enrichment (6-mer frequency, TF over GST control) | 1.37 fold enrichment (6-mer frequency, TF over GST control) | 1.49 fold enrichment (6-mer frequency, TF over GST control) | 1.42 fold enrichment (6-mer frequency, TF over GST control)
